Experimental data published in PubChem BioAssay (NCATS).
Results filed as inconclusive are left out. Values without a mark were called inactive. The source made the active and inactive calls. Calls come from the whole dose curve; as a rule, active = well fitted inhibition curve with a large enough effect in the repeat runs; inconclusive = weak or mixed curves; inactive = flat fitted curve, though single readings scatter.

biological target: Cytochrome P450 2D6 (Homo sapiens) (UniProt P10635); assay: Cytochrome P450 family 2 subfamily D member 6 (CYP2D6) small molecule antagonists: luciferase biochemical (cell-free) qHTS assay (AID 1645840); conditions: P450-Glo CYP2D6 enzyme, luciferin luminescence, 1 h; series mostly up to 57.4 µM; activity change, negative = inhibition: at the top concentration; note: nearly all actives have a fitted effect of over 55% in size
In short: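 P450-Glo CYP2D6 system: proluciferin substrate converted by enzyme to luciferin, read by luminescence proportional to activity. Enzyme-substrate mix with compound 10 min at room temperature, then NADPH regeneration 1 h before detection reagent.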
% is set by controls: 0 for no effect and ±100 for the full control effect; potency is the fitted concentration of half-maximal effect.

Cytochrome P450 2D6 (Homo sapiens), sequence (P10635 whole entry, looked up): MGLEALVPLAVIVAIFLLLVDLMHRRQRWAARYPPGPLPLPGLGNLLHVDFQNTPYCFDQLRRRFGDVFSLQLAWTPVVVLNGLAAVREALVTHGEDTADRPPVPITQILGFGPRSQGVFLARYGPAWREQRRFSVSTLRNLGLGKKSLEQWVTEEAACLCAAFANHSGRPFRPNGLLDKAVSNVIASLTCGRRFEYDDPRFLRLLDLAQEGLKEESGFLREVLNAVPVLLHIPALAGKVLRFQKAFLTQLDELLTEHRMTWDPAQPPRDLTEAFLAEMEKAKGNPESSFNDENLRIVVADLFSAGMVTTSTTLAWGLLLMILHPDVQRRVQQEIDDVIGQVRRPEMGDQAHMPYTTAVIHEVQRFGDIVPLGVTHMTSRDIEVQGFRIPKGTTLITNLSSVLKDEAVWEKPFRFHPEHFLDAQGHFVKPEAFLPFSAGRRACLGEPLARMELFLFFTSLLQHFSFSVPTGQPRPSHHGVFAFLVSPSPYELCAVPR

Row | Compound | activity change, negative = inhibition [%] | Potency
1 | CCCC(CCC)C(N)=O | 2.67 | 
2 | CCC(=O)O | 1.85 | 
3 | O=S(=O)(O)Oc1ccc(C(c2ccc(OS(=O)(=O)O)cc2)c2ccccn2)cc1 | 0.705 | 
4 | Cn1ncc(Cl)c1-c1cc(C(=O)N[C@H](CN)Cc2cccc(F)c2)sc1Cl |  | 2.68 µM (active)
5 | CCCCCCCCCC(=O)O | 4.27 | 
6 | O=C1C(c2[nH]c3ccc(S(=O)(=O)O)cc3c2O)=Nc2ccc(S(=O)(=O)O)cc21 | -24.5 | 
7 | C=CC(=O)N1CCCC(n2nc(-c3ccc(Oc4ccccc4)cc3)c3c(N)ncnc32)C1 (configuration not stated) |  | 19 µM (active)
8 | CN(C)CCOc1cc(NS(=O)(=O)c2c(Cl)cc(C(F)(F)F)cc2Cl)ccc1Cl |  | 16.9 µM (active)
9 | COc1ccnc(CS(=O)c2nc3cc(OC(F)F)ccc3[nH]2)c1OC (configuration not stated) | -24.7 | 
10 | C=Cc1ccccc1 | -0.332 | 
11 | CCCCCCCCCCCCCCCC(=O)OC/C=C(C)/C=C/C=C(C)/C=C/C1=C(C)CCCC1(C)C | 5.17 | 
12 | Fc1ccc2c(CCNCc3cccc(OCC(F)(F)C(F)F)c3)c[nH]c2c1 |  | 0.0477 µM (active)
13 | CC1(S(=O)(=O)O)CC(=O)c2ccccc2C1=O (configuration not stated) |  | 8.49 µM (active)
14 | O=P(O)(O)OC(CO)CO | 9.01 | 
15 | COc1cc(Br)c(S(=O)(=O)Nc2ccc(Cl)c(O[C@@H]3CCN(C)C3)c2)cc1OC |  | 15.1 µM (active)
16 | CN(C)c1cccc(Oc2cnc(Nc3cccc(O)c3)nc2)c1 |  | 21.3 µM (active)
17 | CCCc1cc(C)n(C)c(=O)c1CN(C)C(=O)c1cc(-c2ccc(N3CCN(C(C)C)CC3)nc2)cc2c1cnn2C(C)C | 1.37 | 
18 | CCCCC(=O)O | -3.25 | 
19 | CN1CC(O)c2cc(N=NC(N)=O)c(O)cc21 (configuration not stated) | -3.39 | 
20 | CC1(C)S[C@@H]2[C@H](NC(=O)C(C(=O)Oc3ccc4c(c3)CCC4)c3ccccc3)C(=O)N2[C@H]1C(=O)O (some centres not stated) | 2.21 | 
21 | COc1ccc([C@H](Cc2ccncc2)c2ccccc2)cc1OC1CCCC1 |  | 12 µM (active)
22 | COC(C)=O | 8.99 | 
